The record followed here is PubChem BioAssay AID372 (MTDP, 2006).

Structures are written as SMILES. In all, about 100,000 compounds went through this assay and about 770 (0.77%) were called active. The list comes from a sample in which actives are over-represented; it also holds similar structures and randomly drawn compounds. Unmarked numbers belong to inactive results. No stated cut-off is given here; in the data, active means inhibition above about 50%; inactive means the rest.

This assay concerns the target Gag-Pol polyprotein (Human immunodeficiency virus type 1 group M subtype B (isolate HXB2)) (UniProt P04585). The experiment in a line: RNase H inhibition, HIV 1 Gag Pol polyprotein, FRET biochemical assay, screening (AID 372). Particulars: HIV-1 RT RNase H, FRET RNA/DNA substrate fluorescence; at 10 µM; stronger effect = higher value.
Consider `CCOC(=O)C1=C(C)NC(C)=C(C(=O)OC)C1c1ccc([N+](=O)[O-])cc1` (stereo not given), for which the inhibition was 16%.

Regarding `C=CCN1C(=O)C(O)=C(C(C)=O)C1c1ccc(Br)cc1` (stereo not given), the inhibition is 8%.

Regarding `O=C(COc1ccc([N+](=O)[O-])cc1)Nc1ccc2oc(-c3cccc(Cl)c3)nc2c1`, the inhibition was 9%.

For the compound `O=C(NC(=S)Nc1cc(-c2nc3ccccc3s2)ccc1Cl)c1ccc(Cl)cc1`, the inhibition was 33%.

Take `COC(=O)c1ccc(NC(=O)c2ccc3c(c2)C(=O)N(c2ccc([N+](=O)[O-])cc2)C3=O)cc1`: the inhibition is 52% (active).

In the case of `CCn1c(NC(=O)c2ccc(Cl)cc2)nc2ccccc21`, the inhibition was 4%.

Take `O=C(/C=C/c1ccco1)Nc1nc2ccc(Br)cc2s1`: the inhibition was 59% (active).

As for `COc1ccc(-c2nc3cc(NC(=O)c4ccc(F)cc4)ccc3o2)cc1Cl`, the inhibition is 13%.

On to `Fc1ccc(Br)cc1SCCc1ccccn1`, for which the inhibition is 0%.

Take `O=C1NC(=S)N(c2ccc(Cl)cc2)C(=O)/C1=C\c1ccc(Cl)s1`: the inhibition is 8%.

As for `CCOC(=O)c1c(C)oc2c(F)c(F)c(F)c(F)c12`, the inhibition was 22%.

On to `O=C(N/N=C/c1ccccc1Cl)c1ccc(C(=O)N/N=C/c2ccccc2Cl)cc1`, for which the inhibition is 0%.

For `O=C(CSc1nc2ccccc2s1)Nc1ccc(F)c([N+](=O)[O-])c1`, the inhibition is 2%.

Consider `COc1ccc(C(=O)NC(=S)Nc2ccc(-c3nc4cc(C)ccc4o3)c(O)c2)cc1`, for which the inhibition was 17%.

Turning to `COc1cc(OC)cc(C(=O)Nc2ccc3oc(-c4ccc(I)cc4)nc3c2)c1`, the inhibition is 16%.

Consider `Cc1cc(C)c2oc(-c3ccc(C)c(NC(=S)NC(=O)c4cccc(F)c4)c3)nc2c1`, for which the inhibition was 0%.

As for `COc1ccc(C(=O)Nc2ccc3nn(-c4ccc(C)c(Cl)c4)nc3c2)cc1[N+](=O)[O-]`, the inhibition is 53% (active).

On to `Cc1ccc(-c2ccccc2)n1-c1ccc(Cl)c(C(=O)O)c1`, for which the inhibition is 3%.

`Cc1ccc(-c2nc3cc(NC(=S)NC(=O)c4cccs4)ccc3o2)cc1`: the inhibition was 7%.

Take `Oc1[nH]c2ccc(Br)cc2c1N=Nc1ccc2ccccc2n1`: the inhibition is 52% (active).

`O=C1NC(=S)N(c2ccc(Cl)cc2)C(=O)/C1=C/c1cccn1-c1ccccc1`: the inhibition is 4%.

For the compound `O=C1NC(=O)N(Cc2ccco2)C(=O)/C1=C\c1ccc(-c2cccc(Cl)c2Cl)o1`, the inhibition was 46%.

Consider `COc1cc([N+](=O)[O-])ccc1-c1ccc(C(=O)Nc2ccc(I)cc2Cl)o1`, for which the inhibition was 51% (active).

Consider `COc1ccc(-n2sc3c(c2=S)-c2ccc(OC)cc2NC3(C)C)cc1`, for which the inhibition is 15%.

Take `CCc1ccccc1NC(=O)c1ccc(CN2CCc3ccccc3C2)cc1`: the inhibition is 7%.

For `O=C1NC(=O)N(c2cccc(F)c2)C(=O)/C1=C/c1cccn1-c1ccc(Br)cc1`, the inhibition was 54% (active).

In the case of `COc1ccc(C)cc1NC(=O)C(=O)NCc1ccc(C)cc1`, the inhibition was 5%.

Regarding `Cc1cc(C=O)c(C)n1-c1ccc(Cl)cc1`, the inhibition is 10%.

Take `O=C1NC(=O)N(c2ccc3c(c2)OCO3)C(=O)/C1=C/c1ccc(-c2cccc([N+](=O)[O-])c2)o1`: the inhibition was 0%.

On to `CCOC(=O)c1ccc(NC(=O)Cc2ccc(Br)cc2)cc1`, for which the inhibition is 3%.

As for `CCN1C(=O)/C(=C/c2ccc(C)o2)C(=O)NC1=S`, the inhibition is 21%.

Turning to `CCCC(=O)Nc1sc(C(=O)N(CC)CC)c(C)c1C(=O)OC`, the inhibition is 24%.

Consider `COCCCNC(=O)CN(c1ccc(Cl)cc1)S(=O)(=O)c1ccccc1`, for which the inhibition is 0%.

`Cc1cc(C)c2oc(-c3ccc(NC(=O)/C=C/c4cccc([N+](=O)[O-])c4)cc3)nc2c1`: the inhibition was 16%.

Turning to `Clc1ccc(COc2cccc(/C=N/n3cnnc3)c2)c(Cl)c1`, the inhibition was 50% (active).

Take `CCOC(=O)C1=C(C)N=c2s/c(=C\c3ccc(Br)cc3)c(=O)n2C1c1ccc(OC)c(OC)c1` (stereo not given): the inhibition was 0%.

Turning to `COc1ccc(-n2nc3cc(C)c(NC(=O)COc4ccc([N+](=O)[O-])cc4)cc3n2)cc1`, the inhibition is 6%.

In the case of `O=C(O)c1cccc(N2C(=O)c3ccc4c5c(ccc(c35)C2=O)CC4)c1`, the inhibition is 56% (active).

In the case of `CCCC1CCC(c2ccc(C(=O)CCN(C)C)cc2)CC1` (stereo not given), the inhibition is 25%.

Take `Cc1c(/C=C2/C(=O)NC(=O)N(Cc3ccco3)C2=O)c2ccccc2n1CC(N)=O`: the inhibition was 27%.

With `C=CCc1cccc2cc(C(=O)N3CCCCC3)c(=O)oc12`, the inhibition was 1%.

Take `Clc1ccc(Oc2cccc(CN3CCN(c4ccccc4)CC3)c2)cc1`: the inhibition is 17%.

As for `Br/C(=C\c1ccccc1)C1Nc2cccc3cccc(c23)N1`, the inhibition is 21%.

Regarding `CCOC(=O)c1c(N)sc(C(=O)Nc2ccc(OC)cc2)c1C`, the inhibition was 9%.

As to `O=C(NN1C(=O)/C(=C/c2ccc(O)cc2)SC1=S)c1ccccc1Br`, the inhibition was 5%.

`O=C(NC(=S)Nc1cc(Cl)c(Cl)cc1Cl)c1ccc(Cl)cc1`: the inhibition is 54% (active).

Take `Cc1ccc2nc(-c3ccc(NC(=O)c4cccc(F)c4)cc3)sc2c1`: the inhibition is 43%.

For `COC(=O)C1CN(S(=O)(=O)c2ccccc2)CCN1S(=O)(=O)c1ccccc1` (stereo not given), the inhibition was 2%.

Take `Cc1ccc(-c2nc3ccccc3o2)cc1NC(=S)NC(=O)c1ccccc1C`: the inhibition is 12%.

As to `O=C(COC(=O)c1ccccc1I)c1ccc2c(c1)OCCO2`, the inhibition was 57% (active).

Regarding `COc1ccc(/C=N/NC(=O)c2cc(-c3ccc(Cl)cc3)n[nH]2)cc1`, the inhibition was 14%.

Consider `Cc1cc(C=O)c(C)n1-c1cccc([N+](=O)[O-])c1`, for which the inhibition was 6%.

For `CCOC(=O)c1sc(NC(=O)COc2ccccc2C)c(C(=O)OCC)c1C`, the inhibition was 19%.

For `O=C1NC(=Nc2ccc(F)cc2)S/C1=C/c1cccc(Br)c1`, the inhibition was 40%.

For `O=C1C(Cl)=CC(=NS(=O)(=O)c2ccc(Cl)cc2)c2ccccc21`, the inhibition was 8%.

As to `CCOC(=O)COc1ccc(C=O)cc1OCC`, the inhibition was 0%.

On to `Cc1ccc2nc(-c3ccc(C)c(NC(=O)/C=C/c4cccc([N+](=O)[O-])c4)c3)oc2c1`, for which the inhibition was 40%.

With `CC(=C\c1ccccc1)/C=C1/SC(=Nc2ccc(F)cc2)NC1=O`, the inhibition is 13%.

Turning to `O=c1nc(/C=C/c2ccc(-c3ccc(Cl)c([N+](=O)[O-])c3)o2)cc(C(F)(F)F)[nH]1`, the inhibition was 54% (active).

With `CCN(CC)C(=O)c1sc(NC(=O)C(C)(C)C)c(C(=O)OC)c1C`, the inhibition is 43%.
